Compounds with a hit are over-represented: about 0.19% of the library has one in this group of screens.
Bim-Bcl-W: inhibitors of Bim-Bcl-W interaction, human; Q92843; bead-based flow cytometry, Bim peptide-Bcl-W binding; inhibition, % at 10 µM; actives 0.02% (n = 190,000); AID 952;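 note: higher means less fluorescent Bim peptide bound to Bcl-W beads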
Target sequence (Q92843 whole entry, looked up): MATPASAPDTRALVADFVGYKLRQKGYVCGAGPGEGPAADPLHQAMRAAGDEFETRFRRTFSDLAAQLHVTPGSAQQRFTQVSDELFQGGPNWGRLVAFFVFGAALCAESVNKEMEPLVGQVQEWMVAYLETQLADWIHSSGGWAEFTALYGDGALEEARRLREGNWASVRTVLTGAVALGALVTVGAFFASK
Bcl-B Bim block: inhibitors of Bim-Bcl-B interaction, human; inhibition, % at 10 µM; actives 0.073% (n = 190,000); AID 951; Q9HD36; bead-based flow cytometry, Bim peptide-Bcl-B binding
Bfl-1 Bim block: inhibitors of Bim-Bfl-1 interaction, human | Bead-based flow cytometry, Bim-Bfl-1 binding inhibition | AID 1008 | Q16548 | inhibition, % at 10 µM | actives 0.12% (n = 190,000)
Bim-Bcl-XL: disrupts Bim peptide binding to human Bcl-XL; Q07817; bead flow cytometry, fluorescence; inhibition, % at 10 µM; actives 0.04% (n = 190,000); AID 1007
Target sequence (Q07817 whole entry, looked up): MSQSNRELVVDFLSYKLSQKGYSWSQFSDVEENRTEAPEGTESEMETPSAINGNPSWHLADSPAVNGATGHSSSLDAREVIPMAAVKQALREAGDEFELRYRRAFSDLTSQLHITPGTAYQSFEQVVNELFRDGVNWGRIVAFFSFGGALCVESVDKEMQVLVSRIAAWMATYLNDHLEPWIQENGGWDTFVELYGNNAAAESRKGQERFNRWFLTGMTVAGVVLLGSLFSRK
Bcl-2 Bim block: inhibitors of Bim-Bcl-2 interaction, human; P10415; Bead-based flow cytometry, Bim peptide-Bcl-2 binding; inhibition, % at 10 µM; actives 0.06% (n = 190,000); AID 950; in the data active = inhibition above about 40%
A number is an active result; - = inactive; . = no result shown. Cut-off read from the data, not from the text of the source, unless noted: active = inhibition above about 40%.

SMILES	Bim-Bcl-W	Bcl-B Bim block	Bfl-1 Bim block	Bim-Bcl-XL	Bcl-2 Bim block
Cc1nc(SCC(=O)NNC(=O)c2cccs2)[nH]c(=O)c1C	-	-	-	-	-
Cc1ccc(C)c(NC(=O)CCC(=O)NNC(=O)c2cccc([N+](=O)[O-])c2)c1	-	-	-	-	-
Cc1ccc(-c2c3c([nH]c(=S)c2C#N)CCCC3)o1	-	-	41	-	-
CCOC(=O)C1CN(S(=O)(=O)c2ccc(OC)cc2)c2cc(S(=O)(=O)CC)ccc2O1 (stereo not given)	-	-	-	-	-
COc1ccc(N2CCN(CCCNC(=O)CCCn3c(=O)[nH]c4ccsc4c3=O)CC2)cc1	-	67	-	-	62
CCN1/C(=C/c2ccc3cc(C)ccc3[n+]2CC)Sc2cc(C)ccc21	-	-	-	-	-
CC(/C=C/C(=O)c1ccc(C)cc1)=C\c1ccccc1	-	-	47	48	-
CCOc1ccc(CNc2ccc(N3CCCC3)cc2)cc1	-	-	42	-	-
Cc1cc(Cl)ccc1C(=O)C1CCCN(C(=O)c2snnc2C)C1 (stereo not given)	-	-	-	-	-
Cc1cccc(N=Cc2cc3c(cc2[N+](=O)[O-])OCO3)c1	-	-	-	-	-
O=C(NCCc1cccc(Cl)c1)c1cc([N+](=O)[O-])ccc1Cl	-	-	-	-	-
CC1Nc2ccccc2C(=O)N1NS(=O)(=O)c1ccccc1 (stereo not given)	-	-	43	42	-
Clc1cccc(Cl)c1CNc1ccc(N2CCCC2)cc1	-	-	59	-	-
Cc1[nH]c2ccccc2c1C(=O)COC(=O)c1c(-c2c(F)cccc2Cl)noc1C	-	-	43	41	-
CCOC(=O)C(O)(CC(=O)c1ccc(OC)cc1)C(F)(F)F (stereo not given)	-	-	-	-	-
O=C1NC(=S)S/C1=C/c1ccc(N2CCOCC2)o1	-	-	53	-	-
CCCCn1c(=O)c(C(=O)N/N=C/c2ccc(F)cc2)c(O)c2ccccc21	-	-	-	-	-
CC(C)CN1C(=O)/C(=C/c2ccco2)NC1=S	-	-	47	-	-
COc1ccc(-n2cnnc2SCC(=O)c2ccc(S(=O)(=O)N3CCOCC3)cc2)cc1	-	-	-	-	-
CCOC(=O)N1CCN(c2cc(NCCC(=O)O)c3c4c(onc24)-c2ccccc2C3=O)CC1	-	-	43	40	-
Cc1ccc(-c2ccc(/C=C3\SC(N4CCOCC4)=NC3=O)o2)cc1	-	-	41	-	-
O=C(O)CCCNc1cc(N2CCC3(CC2)OCCO3)c2noc3c2c1C(=O)c1ccccc1-3	-	-	42	-	-
O=C(COc1ccccc1)Nc1ccc2c(c1)Cc1cc(NC(=O)COc3ccccc3)ccc1-2	110	107	91	103	104
CCC(C)n1ncn(-c2ccc(N3CCN(c4ccc(OC)cc4)CC3)cc2)c1=O (stereo not given)	-	-	-	-	-
Cc1cc(-c2nnc(CCC(=O)NC(C)c3cccc4ccccc34)o2)no1 (stereo not given)	-	78	44	-	73
SMILES	Bim-Bcl-W	Bcl-B Bim block	Bfl-1 Bim block	Bim-Bcl-XL	Bcl-2 Bim block
N#Cc1cccc(NC(=O)COC(=O)CCc2nc3ccccc3c(=O)[nH]2)c1	-	-	-	-	-
CCN=c1scc(C)n1/N=C/c1cc(Br)c(O)c(Br)c1	-	-	-	-	-
O=C(Cn1cncc1-c1ccc([N+](=O)[O-])cc1)Nc1ccccc1F	-	-	42	-	-
CC1(C)OC2OC(C(=O)N/N=C/c3cc(Br)ccc3O)C3OC(C)(C)OC3C2O1 (stereo not given)	-	-	-	-	-
Cc1ccc(-c2ccc(CCC(=O)O)n2NC(=O)c2cccs2)cc1	-	.	.	-	92
COc1ccccc1C(=O)N=Nc1c(O)[nH]c2ccc([N+](=O)[O-])cc12	-	-	-	44	-
O=C1S/C(=C/c2ccc(N3CCOCC3)o2)C(=O)N1Cc1ccc(F)cc1	-	-	-	-	-
CC(=O)Nc1ccc(SCC(=O)N(C)C2CCS(=O)(=O)C2)cc1 (stereo not given)	-	-	-	-	-
O=C(NCc1ccccn1)C(=O)N/N=C/c1ccc2c(c1)OCO2	-	-	-	-	-
Cc1ccc(CNc2ccc3c(c2)OCO3)cc1	-	-	40	-	-
COc1ccc(-c2ccc(CCC(=O)O)n2NC(=O)c2cccs2)cc1	-	-	-	-	-
O=C(N=Nc1c(O)[nH]c2ccc([N+](=O)[O-])cc12)c1cc(-c2ccccc2Cl)nc2ccccc12	-	-	-	-	-
COc1ccc2c3c(cccc13)N(C)N=C2C	70	-	73	-	40
O=[N+]([O-])c1c(NCCO)cc(N2CCC3(CC2)OCCO3)c2nonc12	-	-	-	-	-
O=[N+]([O-])c1ccc(-c2cnc(SCc3ccccc3Cl)[nH]2)cc1	-	81	59	-	80
COc1ccc(CCNC(=O)c2cc(-c3ccco3)on2)cc1OC	-	-	-	-	-
Cc1cc(C)c(S(=O)(=O)/N=C2/C=C(SCC(=O)O)C(=O)c3ccccc32)cc1C	-	-	56	-	-
CC1(C(=O)N(CC(=O)NC2CCCC2)Cc2ccco2)CC(=O)N=C2C=CC=CN21 (stereo not given)	-	.	.	-	88
CCCC(=O)NCCCc1nc2ccccc2n1C(C)C	-	-	-	-	-
O=C(c1ccccc1NS(=O)(=O)c1ccc(F)cc1)N1CCCC1	-	-	-	-	-
C#CCOCCOCCOCCNc1nc(N2CCN(C(=O)[C@H]([C@@H](C)CC)n3cc([C@@H](N)CC(C)C)nn3)CC2)nc(N2CCN(C(=O)[C@H](Cc3cc4ccccc4[nH]3)n3cc([C@@H](N)Cc4ccc(O)cc4)nn3)CC2)n1	-	71	57	-	80
COc1ccc2cc3c(N)c(C(=O)NCc4ccco4)sc3nc2c1	-	-	-	-	-
CCc1nc2ccccc2n1Cc1ccccc1F	-	-	-	-	-
CC(C)NC(=O)COC(=O)CNC(=O)c1cc(Cl)cc([N+](=O)[O-])c1	-	-	-	-	-
COCCN=c1scc(-c2cccs2)n1/N=C/c1ccc(O)c(O)c1O	-	-	40	-	-
SMILES	Bim-Bcl-W	Bcl-B Bim block	Bfl-1 Bim block	Bim-Bcl-XL	Bcl-2 Bim block
CC1(C)N([O-])C2=C(c3ccccc3C2=O)[N+](=O)C1(C)C	-	-	-	-	-
Cc1ccc(Nc2nc(-c3c(C)nc4ncccn34)cs2)cc1	-	-	-	-	-
Cc1ccc(O)c(NC2=C(Cl)C(=O)N(Cc3ccccc3)C2=O)c1	51	-	58	-	-
CCNC(=O)N1c2ccc(OCC)cc2C(C)=CC1(C)C	-	-	40	-	-
O=C(Nc1cccnc1Cl)c1ccc(Cl)c([N+](=O)[O-])c1	-	-	-	-	-
CCCn1nnnc1SCC(=O)N1CCN(C(=O)c2ccco2)CC1	-	-	-	-	-
COC(=O)c1ccccc1N/C=C1\CCc2c(c(C)nn2-c2ccccn2)C1=O	-	-	50	-	-
COc1ccc(N2C(=O)/C(=C/c3cccs3)NC2=S)cc1	-	-	45	-	-
CCN1/C(=C/c2ccc3cc(C)ccc3[n+]2CC)Sc2cc(C)c(C)cc21	-	-	-	-	40
O=C(NCCCN1CCN(CCCNC(=O)c2cc([N+](=O)[O-])ccc2Cl)CC1)c1cc([N+](=O)[O-])ccc1Cl	-	78	-	-	-
S=C(NCCc1ccccc1)NCCc1ccccc1	-	-	44	-	-
CCOc1ncccc1C(=O)OC(C)C(=O)Nc1ccc(CC)cc1 (stereo not given)	-	55	-	-	50

Screening data deposited in PubChem BioAssay by NMMLSC.
